{"source": "ChEMBL document CHEMBL4513216", "about": "“Probing the Open Global Health Chemical Diversity Library for Multistage-Active Starting Points for Next-Generation Antimalarials” (ACS Infect Dis, 2020)", "note": "In all, about 69,000 compounds went through this assay and about 8,600 (12%) showed an effect of 50% or more. The entries come from a sample that favours strong results as a whole."}
{"test_system": "Plasmodium berghei", "test": "Screen against P. berghei liver stage (PbLuc), transformed with Luciferase, at 10uM", "format": "functional, HepG2", "details": "tested at 10 uM", "units": {"INHIBITION": "%"}}
{"smiles": "CCc1noc(-c2cccc(NC(=O)C(C)(C)C)c2)n1", "INHIBITION": 32.5}
{"smiles": "CC(NC(=O)CCC(C)(C)C)C(=O)Nc1ccc(-n2cncn2)cc1", "note": "(centres undefined)", "INHIBITION": 50}
{"smiles": "CCCn1nccc1NC(=O)c1ccc(Cl)c(N2CCNC2=O)c1", "INHIBITION": 57}
{"smiles": "CCc1noc(CCCC(=O)Nc2cc(C(F)(F)F)c[nH]c2=O)n1", "INHIBITION": 29.8}
{"smiles": "COCCN1CCC2(COCCN(Cc3ccc4c(c3)OCO4)C2)C1", "note": "(centres undefined)", "INHIBITION": 46.7}
{"smiles": "CCN(Cc1nc2c(cnn2C)c(=O)[nH]1)c1ccccc1", "INHIBITION": 46.2}
{"smiles": "CCSc1nsc(NC(=O)COc2ccc3c(c2)OCO3)n1", "INHIBITION": 49.4}
{"smiles": "CN1N=C(C(=O)N(Cc2ccco2)C2CCCC2)CCC1=O", "INHIBITION": 46.1}
{"smiles": "CCN1Cc2c(C(=O)NC(C)C)ncn2-c2ccccc2S1(=O)=O", "INHIBITION": 31.1}
{"smiles": "Cc1noc(CNc2cc3c(cc2Cl)NC(=O)CO3)n1", "INHIBITION": 3.13}
{"smiles": "Cc1nnc(N2CCCC3(CN(Cc4cnn(C)c4)CCO3)C2)o1", "note": "(centres undefined)", "INHIBITION": 41.2}
{"smiles": "CCCn1cc(-c2cc(C(=O)N(C)C)c3ccc(C)cc3n2)cn1", "INHIBITION": 8.845}
{"smiles": "COCCC(=O)N1CCCC(CCC(=O)NCc2cccc(OC)c2)C1", "note": "(centres undefined)", "INHIBITION": 9.52}
{"smiles": "c1ccc2sc(CN3CCOC(Cn4cccn4)C3)nc2c1", "note": "(centres undefined)", "INHIBITION": 72.4}
{"smiles": "COCc1nc(Cn2c(C)cc(C(F)(F)F)cc2=O)no1", "INHIBITION": 32.1}
{"smiles": "CC(C)(C)CC(=O)N1[C@@H](c2ccco2)[C@@H](CO)C[C@]12CCCCNC2=O", "INHIBITION": 22.2}
{"smiles": "Cc1ccc(C(=O)N2CC[C@@H]3CN(C4CCOCC4)CCO[C@@H]3C2)o1", "INHIBITION": 22.2}
{"smiles": "CCNC(=O)COc1ccc(C(=O)NC(C)CCc2ccco2)cc1", "note": "(centres undefined)", "INHIBITION": 20.6}
{"smiles": "CC(C)(C)c1ncc(CNCC2CN(C3CC3)CCO2)s1", "note": "(centres undefined)", "INHIBITION": 37.7}
{"smiles": "O=C1CNc2ncnc(NCc3cccs3)c2N1", "INHIBITION": -25.5}
{"smiles": "CC(C)[C@@H]1CN(Cc2ccccn2)C[C@H]1NS(=O)(=O)N(C)C", "INHIBITION": 9.72}
{"smiles": "O=C(COCC(F)(F)C(F)F)N1CCC2(CCCN(CC3CC3)C2=O)C1", "note": "(centres undefined)", "INHIBITION": 27.8}
{"smiles": "O=C(c1ccoc1)N1CC[C@H]2[C@H]1CCN2CC1CC1", "INHIBITION": -6.05}
{"smiles": "CNc1nc(C)cc(NCc2cc(C)cc3c(C)c(C)[nH]c23)n1", "INHIBITION": 87.9}
{"smiles": "CC(C)=CCN1C[C@@H]2CC[C@H]1CN(C(=O)c1ccc3nc[nH]c3c1)C2", "INHIBITION": 10.3}
{"smiles": "CCc1nc(C2CCCN2C(=O)c2ccc3c(c2)nnn3C)no1", "note": "(centres undefined)", "INHIBITION": 62.6}
{"smiles": "O=C(Cn1nc2c(cc1=O)CCCC2)NC(C(=O)O)c1ccccc1", "note": "(centres undefined)", "INHIBITION": 69.8}
{"smiles": "CC(C)OCc1ncn2c1CN(CC1CC1)CCC2", "INHIBITION": 66}
{"smiles": "Cc1ccc(CCc2nc(C3CCOC3)no2)o1", "note": "(centres undefined)", "INHIBITION": 29}
{"smiles": "Cc1c(CNCC(C)Oc2cccnc2)c2ccccc2n1CC(N)=O", "note": "(centres undefined)", "INHIBITION": -36.6}
{"smiles": "CN(C)CCn1ccnc1C1CCCN(c2cc(N)ncn2)C1", "note": "(centres undefined)", "INHIBITION": 28}
{"smiles": "Cc1noc(C)c1CN1CC[C@H](OCC2CC2)[C@@H](Cc2ccccc2)C1", "INHIBITION": 53.2}
{"smiles": "CCN(Cc1nccs1)Cc1cc(Cl)ccc1OC", "INHIBITION": 15.3}
{"smiles": "O=C(c1ccnc(N2CCOC(c3ccc(Cl)cc3)C2)c1)N1CCCC1", "note": "(centres undefined)", "INHIBITION": 73.5}
{"smiles": "Cc1cc(C)c2nc(C)cc(C(=O)NC(C)c3nnn[nH]3)c2c1", "note": "(centres undefined)", "INHIBITION": 45.1}
{"smiles": "Cc1cccc2[nH]c(COCC(=O)N3CCCn4cncc4C3)nc12", "INHIBITION": 22.7}
{"smiles": "CS(=O)(=O)CCCC(=O)Nc1cc(Cl)c(Cl)cn1", "INHIBITION": 15.7}
{"smiles": "CCCNCc1ccc(OCc2ccc3c(c2)OCCO3)cc1", "INHIBITION": 25.1}
{"smiles": "O=C1CN(Cc2ccc3ccccc3n2)CCN1C1CCCC1", "INHIBITION": 36}
{"smiles": "Clc1ccc2cccnc2c1CN1CCCCC1Cn1cncn1", "note": "(centres undefined)", "INHIBITION": 45.65}
{"smiles": "COc1ccc2c(ccn2CCC(=O)NCCCC(=O)O)c1", "INHIBITION": 24.7}
{"smiles": "CN1CCC(Oc2ccc(-n3ccnc3-c3nccn3C)cc2)CC1", "INHIBITION": 13}
{"smiles": "O=C(NCCNc1cnccn1)N1CCN(Cc2cccnc2)CC1", "INHIBITION": 65.5}
{"smiles": "CC(C)[C@H]1CN(Cc2c[nH]nn2)C[C@@H]1NC(=O)C1CCOCC1", "INHIBITION": 16.3}
{"smiles": "O=c1[nH]c(NCc2cccc(OC(F)F)c2)nc2c1CCNC2", "INHIBITION": 88}
{"smiles": "O=S1(=O)COCCN1Cc1ccc(F)c(F)c1", "INHIBITION": 29.9}
{"smiles": "COc1ccc(Cn2nnnc2SCC2CCCN(C)C2)cc1", "note": "(centres undefined)", "INHIBITION": 40.5}
{"smiles": "Cc1ccc(N2CC[C@H]3C[C@H](C(=O)NCc4ccco4)O[C@H]3C2)nn1", "INHIBITION": 14.5}
{"smiles": "Cc1cncc(C2CCCN(C(=O)c3cn(C)nc3C)C2)n1", "note": "(centres undefined)", "INHIBITION": 36.7}
{"smiles": "Cc1cc(N(C)C)nc(C2CCCN2)n1", "note": "(centres undefined)", "INHIBITION": 15.5}
{"smiles": "O=S(=O)(c1ccccc1Cl)N1CCCC(c2ncc[nH]2)C1", "note": "(centres undefined)", "INHIBITION": 21.6}
{"smiles": "NCCC(Cc1ccccc1)c1ccco1", "note": "(centres undefined)", "INHIBITION": 36.1}
{"smiles": "Cc1cc(C)nc(N2CCC(c3nnc(CN(C)C)n3C3CC3)CC2)n1", "INHIBITION": -46.8}
{"smiles": "CCN(Cc1ccc2c(c1)OCO2)S(=O)(=O)N(C)C", "INHIBITION": -21.9}
{"smiles": "Cc1cn(CC(=O)N(C)Cc2cccc3ncccc23)c(=O)[nH]c1=O", "INHIBITION": -12.8}
{"smiles": "Cc1cc(NCCN)nc(-c2ccccc2O)n1", "INHIBITION": 17.7}
{"smiles": "CC(C)c1nnc(CN2CCN(C(C)c3nc(C4CC4)no3)CC2)o1", "note": "(centres undefined)", "INHIBITION": 33.3}
{"smiles": "CC(O)c1cn(CC2CCN(C(=O)CN(C)C(C)C)CC2)nn1", "note": "(centres undefined)", "INHIBITION": 8.51}
{"smiles": "Cc1cc(C)c(CNC(=O)C2CCN(c3cnccn3)CC2)c(=O)[nH]1", "INHIBITION": 12.255}
{"smiles": "CN(C)[C@@H]1CO[C@H](CNC(=O)c2ccccc2)[C@H]1O", "INHIBITION": 53}
{"smiles": "CN(C(=O)c1cccc(Cl)c1)C1CCN(c2ccccn2)CC1", "INHIBITION": 31.3}
{"smiles": "Cc1cc(N2CCN(C(=O)c3cccnc3)CC2)nc(C)n1", "INHIBITION": 6.26}
{"smiles": "CN(C)C(=O)NCc1nnc2n1CCN(Cc1cccs1)C2", "INHIBITION": 27.7}
{"smiles": "CN(C1CCN(c2ccccn2)CC1)S(=O)(=O)c1ccccc1F", "INHIBITION": 21.5}
{"smiles": "COc1ccc(C[C@H]2CN(c3nnc(C)s3)CC[C@@H]2OC)cc1", "INHIBITION": -3.83}
{"smiles": "CCN(Cc1cccc(F)c1)Cc1nc2c(cnn2C)c(=O)[nH]1", "INHIBITION": 3.73}
{"smiles": "CC(OCC(F)(F)F)C(=O)N1CCCC1", "note": "(centres undefined)", "INHIBITION": -1.37}
{"smiles": "Cc1cc(CN2CCCC(NS(C)(=O)=O)C2)ccc1-n1cncn1", "note": "(centres undefined)", "INHIBITION": -3.14}
{"smiles": "CC(C)n1ccnc1CN1CCOC(CCc2ccccc2)C1", "note": "(centres undefined)", "INHIBITION": 9.34}
